Experimental data published in PubChem BioAssay (Tox21).
Inconclusive results are not listed. Active and inactive are the calls of the source. Calls follow the shape of the dose curve; as a rule, active = well fitted curve in the direction sought with a large enough effect in the repeat runs; inconclusive = weak or mixed curves; inactive = no such curve, though single readings can be large; an effect the other way counts as inactive or inconclusive.

Assays:
[1] = qHTS RealTime-Glo MT Cell Viability Assay in HepG2 cells - 40 hour (AID 1224870); also: nearly all actives have a fitted effect of over 50% in size
Outline: (§1)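 HepG2 cells (600/well) mixed with RealTime-Glo MT reagent, settled 5 h at 37 C/5% CO2 before compound addition. Nonlytic NanoLuc luminescence from viable-cell prosubstrate reduction read repeatedly during 40 h treatment at 37 C.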

[2] = A CellTox Green Cytotoxicity Assay to monitor cytotoxicity in HEK293 cells - 40 hour (AID 1224871); also: nearly all actives have a fitted effect of over 45% in size
Outline: (§2)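 Seeding of HEK293 cells together with cytotoxicity dye preceded a 5 h incubation at 37 C/5% CO2. Test compounds in DMSO were then added and fluorescence monitored across 40 h.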

[3] = qHTS RealTime-Glo MT Cell Viability Assay in HEK293 cells - 16 hour (AID 1224872); also: top concentration of the series differs between compounds; nearly all actives have a fitted effect of over 50% in size
Outline: (§3)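 Quantitative high-throughput screen of the Tox21 10K library in HEK293: cells and RealTime-Glo reagents plated together, compound added at 5 h, luminescence monitored through 40 h at 37 C.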

[4] = qHTS RealTime-Glo MT Cell Viability Assay in HepG2 cells - 8 hour (AID 1224873); also: nearly all actives have a fitted effect of over 55% in size
Outline: as §1

[5] = qHTS RealTime-Glo MT Cell Viability Assay in HEK293 cells - 40 hour (AID 1224874); details: RealTime-Glo luminescence; max response: active compounds read low; also: nearly all actives have a fitted effect of over 50% in size
Outline: (§4)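 Tox21 screen in HEK293 using RealTime-Glo MT chemistry, with cells and reagent co-dispensed. Luminescence proportional to viable cell number was captured at intervals during 40 h compound exposure at 37 C.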

[6] = A CellTox Green Cytotoxicity Assay to monitor cytotoxicity in HEK293 cells - 24 hour (AID 1224875); also: series mostly up to about 77 µM; nearly all actives have a fitted effect of over 45% in size
Outline: as §2

[7] = A CellTox Green Cytotoxicity Assay to monitor cytotoxicity in HepG2 cells - 16 hour (AID 1224876); also: nearly all actives have a fitted effect of over 45% in size
Outline: (§5)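 Nonlytic assay: viable cells exclude the dye, so fluorescence scales with cell death. HepG2 at 600 cells/well, compounds added after 5 h, signal read across 40 h.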

[8] = qHTS RealTime-Glo MT Cell Viability Assay in HepG2 cells - 32 hour (AID 1224877); also: nearly all actives have a fitted effect of over 55% in size
Outline: (§6)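 Compound treatment began 5 h after plating HepG2 cells (600/well) with NanoLuc luciferase and prosubstrate. Plates stayed at 37 C for 40 h; luminescence was captured at six time points, 0 h through 40 h.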

[9] = A CellTox Green Cytotoxicity Assay to monitor cytotoxicity in HepG2 cells - 24 hour (AID 1224878); also: nearly all actives have a fitted effect of over 45% in size
Outline: as §5

[10] = A CellTox Green Cytotoxicity Assay to monitor cytotoxicity in HepG2 cells - 40 hour (AID 1224879); also: nearly all actives have a fitted effect of over 40% in size
Outline: as §5

[11] = qHTS RealTime-Glo MT Cell Viability Assay in HEK293 cells - 0 hour (AID 1224880)
Outline: as §4

[12] = A CellTox Green Cytotoxicity Assay to monitor cytotoxicity in HEK293 cells - 32 hour (AID 1224881); also: nearly all actives have a fitted effect of over 40% in size
Outline: as §2

[13] = A CellTox Green Cytotoxicity Assay to monitor cytotoxicity in HepG2 cells - 0 hour (AID 1224882); also: nearly all actives have a fitted effect of over 35% in size
Outline: as §5

[14] = A CellTox Green Cytotoxicity Assay to monitor cytotoxicity in HepG2 cells - 32 hour (AID 1224883); also: nearly all actives have a fitted effect of over 50% in size
Outline: as §5

[15] = A CellTox Green Cytotoxicity Assay to monitor cytotoxicity in HEK293 cells - 8 hour (AID 1224884); also: nearly all actives have a fitted effect of over 35% in size
Outline: as §2

[16] = qHTS RealTime-Glo MT Cell Viability Assay in HepG2 cells - 16 hour (AID 1224885); also: nearly all actives have a fitted effect of over 50% in size
Outline: as §6

[17] = qHTS RealTime-Glo MT Cell Viability Assay in HEK293 cells - 24 hour (AID 1224886)
Outline: as §3

[18] = qHTS RealTime-Glo MT Cell Viability Assay in HEK293 cells - 8 hour (AID 1224887)
Outline: as §4

[19] = A CellTox Green Cytotoxicity Assay to monitor cytotoxicity in HEK293 cells - 16 hour (AID 1224888); also: nearly all actives have a fitted effect of over 35% in size
Outline: as §2

[20] = qHTS RealTime-Glo MT Cell Viability Assay in HepG2 cells - 0 hour (AID 1224889); also: nearly all actives have a fitted effect of over 50% in size
Outline: as §6
% is scaled to controls: 0 for no effect and ±100 for the full control effect.

O=C(CCNNC(=O)c1ccncc1)NCc1ccccc1
inactive: outcome [1] | Potency [2] | Potency [3] | outcome [4] | max response [5] 3.81% | outcome [6] | outcome [7] | outcome [8] | outcome [9] | Potency [10] | Potency [11] | Potency [12] | outcome [13] | Potency [14] | Potency [15] | outcome [16] | Potency [17] | Potency [18] | outcome [19] | Potency [20]

CCCOC(=O)C(C)O (stereo unspecified)
inactive: outcome [1] | Potency [2] | Potency [3] | outcome [4] | max response [5] -7.32% | outcome [6] | outcome [7] | outcome [8] | outcome [9] | Potency [10] | Potency [11] | Potency [12] | outcome [13] | Potency [14] | Potency [15] | outcome [16] | Potency [17] | Potency [18] | outcome [19] | Potency [20]

CC1=C(C(=O)O)N2C(=O)[C@@H](NC(=O)[C@H](N)c3ccc(O)cc3)[C@H]2SC1
inactive: outcome [1] | Potency [2] | Potency [3] | outcome [4] | max response [5] 13.3% | outcome [6] | outcome [7] | outcome [8] | outcome [9] | Potency [10] | Potency [12] | outcome [13] | Potency [14] | Potency [15] | outcome [16] | Potency [17] | outcome [19] | Potency [20]

BrCc1cccc(Oc2ccccc2)c1
inactive: outcome [1] | Potency [2] | Potency [3] | outcome [4] | max response [5] -9.91% | outcome [6] | outcome [7] | outcome [8] | Potency [12] | outcome [13] | Potency [15] | outcome [16] | Potency [17] | Potency [18] | outcome [19] | Potency [20]

CCN(C)C(=O)Oc1cccc([C@H](C)N(C)C)c1
inactive: outcome [1] | Potency [2] | Potency [3] | outcome [4] | max response [5] 1.94% | outcome [6] | outcome [7] | outcome [8] | outcome [9] | Potency [10] | Potency [12] | outcome [13] | Potency [14] | Potency [15] | outcome [16] | Potency [17] | outcome [19] | Potency [20]

C=CCCCCCCCCCCCC
inactive: outcome [1] | Potency [2] | Potency [3] | outcome [4] | max response [5] -0.0097% | outcome [6] | outcome [7] | outcome [8] | outcome [9] | Potency [10] | Potency [11] | Potency [12] | outcome [13] | Potency [14] | Potency [15] | outcome [16] | Potency [17] | outcome [19] | Potency [20]

O=C1c2ccccc2C(=O)C1c1ccccc1
inactive: outcome [1] | Potency [2] | Potency [3] | outcome [4] | max response [5] 3.3% | outcome [6] | outcome [7] | outcome [8] | outcome [9] | Potency [10] | Potency [11] | Potency [12] | outcome [13] | Potency [14] | Potency [15] | outcome [16] | Potency [17] | outcome [19] | Potency [20]

COC(=O)CCc1ccc(OCC(O)CNC(C)C)cc1 (stereo unspecified)
inactive: outcome [1] | Potency [2] | Potency [3] | outcome [4] | max response [5] 5.47% | outcome [6] | outcome [7] | outcome [9] | Potency [10] | Potency [11] | Potency [12] | outcome [13] | Potency [14] | Potency [15] | outcome [16] | Potency [17] | Potency [18] | outcome [19] | Potency [20]

Oc1cn2c(n1)Nc1ccc(Cl)c(Cl)c1C2
inactive: activity change, negative = cytotoxic [1] -4.5% [at 15.8 µM] | cytotoxicity increase [2] 2.17% [at 15.8 µM] | activity change, negative = cytotoxicity [3] 6.18% [at 15.8 µM] | viability change, negative = cytotoxic [4] -0.13% [at 15.8 µM] | max response [5] 10.9% | activity change [6] -3.58% [at 15.8 µM] | cytotoxicity increase [7] -4.2% [at 15.8 µM] | cytotoxicity [9] -5.44% [at 15.8 µM] | cytotoxicity increase [10] -8.09% [at 15.8 µM] | activity change, negative = cytotoxicity [11] -2.73% [at 15.8 µM] | cytotoxicity increase [12] -4.2% [at 15.8 µM] | cytotoxicity [13] 3.67% [at 15.8 µM] | cytotoxicity increase [14] -1.99% [at 15.8 µM] | cytotoxicity increase [15] 1.16% [at 15.8 µM] | activity change, negative = cytotoxic [16] 1.52% [at 15.8 µM] | activity change, negative = cytotoxicity [17] 2% [at 15.8 µM] | activity change, negative = cytotoxicity [18] 1.19% [at 15.8 µM] | activity change [19] -3.07% [at 15.8 µM] | activity change, negative = cytotoxicity [20] -2.51% [at 15.8 µM]

Cc1cccc(C)c1NC(=O)c1ccccc1C(=O)O
inactive: outcome [1] | Potency [2] | Potency [3] | outcome [4] | max response [5] 2.81% | outcome [6] | outcome [7] | outcome [8] | outcome [9] | Potency [10] | Potency [11] | Potency [12] | outcome [13] | Potency [14] | Potency [15] | outcome [16] | Potency [17] | Potency [18] | outcome [19] | Potency [20]

O=C(CS(=O)Cc1ccco1)NC/C=C\COc1cc(CN2CCCCC2)ccn1 (stereo unspecified)
inactive: outcome [1] | Potency [2] | Potency [3] | outcome [4] | max response [5] -0.682% | outcome [6] | outcome [7] | outcome [8] | outcome [9] | Potency [10] | Potency [11] | Potency [12] | outcome [13] | Potency [14] | Potency [15] | outcome [16] | Potency [17] | Potency [18] | outcome [19] | Potency [20]

N[C@@H](CCC(=O)Nc1ccc([N+](=O)[O-])cc1)C(=O)O
inactive: outcome [1] | Potency [2] | Potency [3] | outcome [4] | max response [5] -16.1% | outcome [6] | outcome [7] | outcome [8] | outcome [9] | Potency [10] | Potency [11] | Potency [12] | outcome [13] | Potency [14] | Potency [15] | outcome [16] | Potency [17] | outcome [19] | Potency [20]

CCCCCCCCOS(=O)(=O)O
inactive: outcome [1] | Potency [2] | Potency [3] | outcome [4] | max response [5] 2.61% | outcome [6] | outcome [7] | outcome [8] | outcome [9] | Potency [10] | Potency [12] | outcome [13] | Potency [14] | Potency [15] | outcome [16] | Potency [17] | Potency [18] | outcome [19] | Potency [20]
